# Compounds with a hit are over-represented: about 12% of the library has one in this group of screens.
# FMDV antiviral = blocks foot and mouth disease virus; FMDV antiviral cell-based qHTS; Potency, µM (highest dose often 57.9 µM), without a hit: at the highest dose activity change, negative = inhibition, usual class: inhibitors; 410,000 compounds, 1.2% hits; AID 1159524; calls by dose curve; tested in HEK293T cells; note: read-out not given here; potency is the fitted concentration of half-maximal effect; % is set by controls: 0 for no effect and ±100 for the full control effect; nearly all actives have a fitted effect of over 45% in size
# Sm TGR block = blocks Schistosoma mansoni thioredoxin glutathione reductase; Potency, µM (highest dose often 114 µM), for the others: top-dose activity change, negative = inhibition, usual class: inhibitors; 360,000 compounds, 3% hits; purified TGR, DTNB reduction, TNB absorbance 405 nm; AID 485364; Q962Y6; active = well fitted inhibition curve with a large enough effect; inconclusive = small, poorly fitted or top-dose-only effect; inactive = no such curve, though single readings can be large or run the other way; note: potency is the fitted concentration of half-maximal effect; % is set by controls: 0 for no effect and ±100 for the full control effect; nearly all actives have a fitted effect of over 60% in size
#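 First, TGR (20 nM dispensed) and NADPH were mixed with compound. Second, a 15 min room-temperature incubation followed. Third, further NADPH and then DTNB were added to start the reaction. Finally, TNB absorbance was monitored kinetically.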
# Cycloheximide cs = counter-screen for Shiga toxin inhibitors: cycloheximide protein synthesis inhibition. cell reporter, cycloheximide protein synthesis inhibition counterscreen. AID 2314. max response, %. 300,000 compounds, 12% hits; in the data active = max response mostly above about 13%, no sharp cut-off; inactive = mostly below about 14%; note: read at 38.3 µM for the half of the compounds with a filed dose; 0% is about no effect
# Shiga toxin inh = blocks Shiga toxin action in Vero cells | Vero cells, Shiga toxin protein synthesis inhibition reporter | inhibition, % at 38.7 µM | 290,000 compounds, 9.2% hits; in the data active = inhibition mostly above about 28%, no sharp cut-off; inactive = mostly below about 43%; note: 0% is about no effect
# Numbers without * were called inactive; ? = inconclusive; / = not tested or not shown; [ ] = remark or other dose.
SMILES,FMDV antiviral,Sm TGR block,Cycloheximide cs,Shiga toxin inh
O=C(CSc1ncc2c(n1)-c1ccccc1N(Cc1ccc(Cl)cc1)S2(=O)=O)c1ccc(Cl)cc1,-4%,-3%,/,/
COc1ccc(Cn2c(=O)c3oc4ccccc4c3n(CC(=O)Nc3c(C)cccc3C)c2=O)cc1,-8%,4%,/,/
COCc1cc(C)nc(SCC(=O)Nc2cccc(C)c2C)c1C#N,/,4%,-2,16
CCSc1ccc(C(=O)Nc2ccc(-c3nc4ccc(C)cc4s3)cc2)cc1,5%,35%,/,/
Cc1nc(Nc2ccccc2F)c2oc3ccccc3c2n1,33%,-4%,32*,69*
CCCOc1ccccc1NC(=O)/C=C/C(N)=O,?,3.2µM*,13*,-3
CCOc1ccccc1-c1noc(CSc2nnc(-c3ccccc3)n2-c2cccc(C)c2)n1,-28%,-1%,/,/
O=C(CCCn1c(=O)c2cccn2c2ccccc21)NCCc1ccc(Cl)cc1,-16%,0%,/,/
O=S(=O)(NCC(c1ccco1)N1CCN(c2ccc(F)cc2)CC1)c1cc(F)ccc1F (stereo not drawn),?,-1%,/,/
COc1cccc(N2C(=O)[C@H]3C(C(=O)c4cnccn4)=NN[C@H]3C2=O)c1,-23%,45µM*,4,-6
O=C(Cn1nnc(-c2ccccc2)n1)NCc1ccco1,-25%,-11%,-4,37
CN(C(=O)C1=CC(c2ccc3c(c2)OCO3)=NS(=O)(=O)N1C)c1ccccc1,9%,-24%,/,/
CCc1noc(-c2ccc(N3CCCCC3)c([N+](=O)[O-])c2)n1,7%,-5%,/,/
CCCNC(=S)N1CCN(c2nc(-c3cccc(OC)c3)cs2)CC1,?,3%,13*,11
COc1cc(OC)cc(C(=O)Oc2c(CN3CCOCC3)cc(Cl)c3cccnc23)c1,10%,-10%,8.0*,35
COc1ccccc1NC(=S)NC(=O)Cc1ccccc1,22%,/,/,/
O=C(CCCCCN1C(=O)c2cccc([N+](=O)[O-])c2C1=O)NCCc1ccccc1,-10%,/,/,/
CC1=C(C(=O)Nc2c(C)cc(C)cc2C)C2(CCN(C(C)C)CC2)OC1=O,-18%,25%,/,/
CC(=O)c1ccc(NC(=O)c2cnn3ccccc23)cc1,-53%,-5%,44*,55*
C/C(=N\Nc1nc2ccccc2c(=O)n1O)c1ccco1,7%,40µM*,47*,62*
COc1ccc(/C(C)=N/NC(=O)C2C3CCCCC32)c(OC)c1 (stereo not drawn),-6%,-7%,12,41*
O=C(NCCCO)Nc1ccc2nc(-c3ccco3)c(-c3ccco3)nc2c1,/,0.28µM*,-2,-8
Cn1c(=O)c2c(SCC(=O)N3CCc4ccccc43)nc(-c3cccc(F)c3)nc2n(C)c1=O,-7%,1%,/,/
CCCc1nc(NCc2ccccn2)c2nnn(Cc3ccccc3F)c2n1,25µM*,0%,8,-15
COc1ccc2c(Sc3ccc(C)cc3)c(C(=O)NCCc3ccccc3)[nH]c2c1,16%,-4%,/,/
SMILES,FMDV antiviral,Sm TGR block,Cycloheximide cs,Shiga toxin inh
O=C1c2cccnc2C(=O)N1CO,-20%,?,2,1
COC(=O)Cc1c(C)c2ccc(OCC(=O)N3CCC(C)CC3)c(C)c2oc1=O,35µM*,2%,-1,26
O=C(O)c1ccc(Cl)c(S(=O)(=O)NCc2ccco2)c1,12%,?,-5,-6
COc1ccccc1CNC(=O)C1CCN(S(=O)(=O)c2c(C)noc2/C=C/c2c(C)cc(C)cc2C)CC1,-13%,2%,/,/
CC(C)c1ccc(S(=O)(=O)c2nnn3c2nc(NC2CCCC2)c2sccc23)cc1,1%,4%,/,/
Cc1ccc(-c2cc(C(=O)N/N=C/c3ccco3)n[nH]2)s1,17%,-28%,23*,10
Cn1cnc2cc(NC(=O)c3cccs3)ccc21,17%,19%,41*,69*
Cc1cc(C)cc(N2CCn3c2nc2c3c(=O)n(Cc3ccc(Cl)cc3)c(=O)n2C)c1,-1%,-3%,/,/
CCC1=Nc2ccccc2NC2=C1C(=O)CCC2,5%,-9%,30*,77*
CCCCSc1ccc(NC(=O)c2cccnc2)cc1,-11%,5%,14*,35
Cn1c(=O)c2c(nc3sccn32)n(C)c1=O,0%,-6%,20*,11
Cn1c(O)c(C=NC2CCCCCC2)c(=O)[nH]c1=S,3%,/,16,-4
N#Cc1nc(COc2cccc(Cl)c2)oc1NCc1ccco1,3%,-25%,50*,65
CCOc1ccc(-c2nnn(CC(=O)NCc3ccco3)n2)cc1,0%,2%,26*,28
CC(=O)Nc1ccc(NS(=O)(=O)c2ccccc2)c2ccccc12,-7%,0%,-2,2
COc1cccc(-n2c(-c3ccco3)nc3c(cnn3-c3ccccc3C)c2=O)c1,14µM*,-1%,/,/
CCC(Oc1ccc(F)cc1)C(=O)Nc1c(C(=O)c2ccc(C)cc2)oc2ccccc12 (stereo not drawn),-21%,12%,/,/
COc1cc(CN2CCCC(C)C2)ccc1OCc1ccccc1 (stereo not drawn),12%,-22%,17*,36*
COc1ccccc1C(=O)Nc1onc2c1CCCC2,-31%,7%,/,/
CCOC(=O)N1CCC(NC(=O)c2cc(COc3ccccc3SC)on2)CC1,0%,-1%,27*,35
Cc1cc(C2=CC(C)(c3cc(C)oc3C)Nc3nc(C(F)(F)F)nn32)c(C)o1 (stereo not drawn),/,10µM*,28*,41*
O=C(NNC(=S)Nc1ccccc1)c1cccc(Br)c1,63%,-40%,26*,33
CC(=O)c1ccc(NC(=O)c2noc3c2CCCCC3)cc1,46%,-9%,40*,44*
Cc1ccc(OCc2nnc(N)s2)cc1C,51%,5%,21*,59*
O=C(NC1CCCC1)c1cc(COc2ccc3ncccc3c2)on1,?,13%,-3,-8
COc1ccc(CC(=O)N2N=C(c3ccncc3)CC2(O)C(F)(F)F)cc1 (stereo not drawn),-15%,5%,0,-10
